The text below walks through data of PMC5700166.

Holding throughout (experiment): protein-binding microarray (PBM); PBM: ~300 nM protein, 6 mM HEPES pH 7.8, 80 mM KCl, 0.5 mM EDTA, 0.5 mM EGTA, 6% glycerol, 35 ng/ul poly-dIdC, 1% milk, 1 h, room temperature; Ap Aiptasia and Nv Nematostella (sea anemones) / Co Capsaspora / Aq Amphimedon (sponge) / Dm Drosophila / Hu human; RHD is the Rel homology domain; high values mean tight binding
Holding throughout (conditions): dsDNA, one strand shown

For one experiment, the target named is T1, GST-Ap-NF-kB RHD (Exaiptasia pallida (Aiptasia), UniProt A0A913YAJ5 2-422).
T1 sequence: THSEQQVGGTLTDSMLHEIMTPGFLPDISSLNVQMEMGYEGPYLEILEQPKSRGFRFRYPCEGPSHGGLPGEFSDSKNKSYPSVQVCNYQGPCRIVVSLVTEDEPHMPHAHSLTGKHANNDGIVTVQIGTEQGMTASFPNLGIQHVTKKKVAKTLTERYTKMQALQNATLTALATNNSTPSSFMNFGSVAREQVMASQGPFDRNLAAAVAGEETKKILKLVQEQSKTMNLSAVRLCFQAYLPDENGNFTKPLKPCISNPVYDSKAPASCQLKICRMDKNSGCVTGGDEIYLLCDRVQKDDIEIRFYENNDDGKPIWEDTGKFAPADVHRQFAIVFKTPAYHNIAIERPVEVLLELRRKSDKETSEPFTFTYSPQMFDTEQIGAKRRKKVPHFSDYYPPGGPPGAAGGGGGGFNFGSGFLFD

Experiment [1] deals with T2, GST-Nv-NF-kB (Cys allele) (Nematostella vectensis, UniProt E5G601 2-411).
T2 sequence: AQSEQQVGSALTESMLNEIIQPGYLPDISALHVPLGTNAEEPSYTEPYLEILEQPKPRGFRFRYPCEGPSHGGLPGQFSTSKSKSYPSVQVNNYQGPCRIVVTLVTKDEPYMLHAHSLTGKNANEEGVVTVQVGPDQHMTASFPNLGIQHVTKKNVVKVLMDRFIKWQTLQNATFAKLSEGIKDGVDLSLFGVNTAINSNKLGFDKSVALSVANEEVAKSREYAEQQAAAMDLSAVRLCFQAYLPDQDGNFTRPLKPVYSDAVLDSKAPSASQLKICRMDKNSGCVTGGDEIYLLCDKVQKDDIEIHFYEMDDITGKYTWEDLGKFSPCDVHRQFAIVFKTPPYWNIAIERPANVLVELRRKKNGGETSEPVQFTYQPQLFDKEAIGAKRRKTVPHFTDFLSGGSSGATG

The target of experiment [2] is T3, GST-Nv-NF-kB (Ser allele) (Nematostella vectensis, UniProt A7UNT2 2-411).
T3 sequence: T2 sequence with Q21R, C66S, S207N, E215Q, V217A, E225K, A268E, D399E

A further experiment concerns the target T4, GST-Co-NF-kB (Capsaspora owczarzaki, UniProt F1ARL5 200-546).
T4 sequence: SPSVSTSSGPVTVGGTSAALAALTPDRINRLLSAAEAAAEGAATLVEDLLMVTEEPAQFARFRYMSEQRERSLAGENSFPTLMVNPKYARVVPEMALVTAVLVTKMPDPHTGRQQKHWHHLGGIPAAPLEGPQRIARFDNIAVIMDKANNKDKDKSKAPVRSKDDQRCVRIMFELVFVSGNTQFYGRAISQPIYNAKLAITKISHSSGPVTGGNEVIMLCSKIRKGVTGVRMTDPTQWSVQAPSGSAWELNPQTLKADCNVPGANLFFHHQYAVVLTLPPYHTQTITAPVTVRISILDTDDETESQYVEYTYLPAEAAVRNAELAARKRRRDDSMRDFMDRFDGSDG

A further experiment deals with T5, GST-Dm-Relish (Drosophila melanogaster, UniProt Q94527 99-473).
T5 sequence: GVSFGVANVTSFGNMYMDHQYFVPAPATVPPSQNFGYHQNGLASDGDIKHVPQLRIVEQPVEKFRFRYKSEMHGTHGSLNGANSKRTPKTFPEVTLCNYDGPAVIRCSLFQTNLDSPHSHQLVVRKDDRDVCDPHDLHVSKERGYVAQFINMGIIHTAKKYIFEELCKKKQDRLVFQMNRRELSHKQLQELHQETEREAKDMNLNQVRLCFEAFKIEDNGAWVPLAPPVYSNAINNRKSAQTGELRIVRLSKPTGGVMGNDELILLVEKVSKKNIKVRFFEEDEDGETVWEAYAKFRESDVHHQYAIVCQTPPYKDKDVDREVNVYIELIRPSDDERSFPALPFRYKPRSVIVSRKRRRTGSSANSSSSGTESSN

The next experiment deals with T6, GST-Aq-NF-kB (Amphimedon queenslandica, UniProt A9Y5G7 2-389).
T6 sequence: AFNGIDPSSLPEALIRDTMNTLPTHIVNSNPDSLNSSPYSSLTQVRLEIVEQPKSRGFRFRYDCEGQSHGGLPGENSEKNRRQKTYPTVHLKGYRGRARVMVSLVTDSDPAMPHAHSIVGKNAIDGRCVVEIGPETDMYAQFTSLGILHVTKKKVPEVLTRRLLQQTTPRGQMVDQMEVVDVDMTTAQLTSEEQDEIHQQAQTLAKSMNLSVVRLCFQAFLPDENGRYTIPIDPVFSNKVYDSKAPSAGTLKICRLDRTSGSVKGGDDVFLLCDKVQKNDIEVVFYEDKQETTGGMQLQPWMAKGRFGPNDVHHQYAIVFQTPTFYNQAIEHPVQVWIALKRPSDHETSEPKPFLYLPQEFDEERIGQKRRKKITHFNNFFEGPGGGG

The next experiment deals with GST-Hu-p50 (Homo sapiens, UniProt P19838 7-356).
GST-Hu-p50, sequence (P19838 7-356): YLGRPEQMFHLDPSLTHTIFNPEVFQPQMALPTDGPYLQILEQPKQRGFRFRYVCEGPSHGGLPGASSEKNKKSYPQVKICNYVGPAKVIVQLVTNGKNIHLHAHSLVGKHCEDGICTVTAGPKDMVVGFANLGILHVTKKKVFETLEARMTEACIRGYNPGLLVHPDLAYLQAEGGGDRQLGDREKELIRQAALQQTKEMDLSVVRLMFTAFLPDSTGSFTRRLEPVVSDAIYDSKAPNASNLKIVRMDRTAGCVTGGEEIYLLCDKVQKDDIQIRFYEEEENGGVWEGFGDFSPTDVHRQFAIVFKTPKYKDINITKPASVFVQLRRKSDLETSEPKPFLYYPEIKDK

Residue numbers refer to the chain shown, from its start.

As to “CCGATTAACATCAGGGAGAACCCTGATGTTAATCGGGTCTTGATTCGCTTGACGCTGCTG”, the binding signal in the experiment with GST-Ap-NF-kB RHD was 4.28 z-score; in experiment [1], 3.85 z-score; in experiment [2], 1.28 z-score; in the experiment with GST-Co-NF-kB it was 1.72 z-score; in the experiment with GST-Dm-Relish it was 4.39 z-score; in the experiment with GST-Aq-NF-kB, 6.47 z-score. For the same sequence, the binding signal in the experiment with GST-Hu-p50 stood at 2.75 z-score.
As for “CCGATTAACATCAAACTCCCCCCTGATGTTAATCGGGTCTTGATTCGCTTGACGCTGCTG”, the binding signal with GST-Ap-NF-kB RHD came to 7.58 z-score; in experiment [1], 6.49 z-score; in experiment [2], 6.75 z-score; with GST-Co-NF-kB it was 7.67 z-score; with GST-Dm-Relish, 7.11 z-score; with GST-Aq-NF-kB, 6.54 z-score. The same sequence showed a binding signal with GST-Hu-p50 of 6.75 z-score.
As for “CCGATTAACATCACCTTTTTCCCTGATGTTAATCGGGTCTTGATTCGCTTGACGCTGCTG”, the binding signal with GST-Ap-NF-kB RHD stood at 3.29 z-score; in experiment [1] it was 4.53 z-score; in experiment [2] it was 6.24 z-score; with GST-Co-NF-kB, 5.31 z-score; with GST-Dm-Relish it was 1.92 z-score; in the experiment with GST-Aq-NF-kB, 3.4 z-score. This sequence also gave a binding signal with GST-Hu-p50 of 4.16 z-score.
In the case of “CCGATTAACATCAAAATTTCCCCTGATGTTAATCGGGTCTTGATTCGCTTGACGCTGCTG”, the binding signal came to 10.2 z-score with GST-Ap-NF-kB RHD; 11.6 z-score in experiment [1]; 14.6 z-score in experiment [2]; 10.6 z-score with GST-Co-NF-kB; 8.41 z-score with GST-Dm-Relish; 8.46 z-score with GST-Aq-NF-kB. In addition, the binding signal with GST-Hu-p50 was 7.8 z-score.
In the case of “CCGATTAACATCACCCCTTCCCCTGATGTTAATCGGGTCTTGATTCGCTTGACGCTGCTG”, the binding signal with GST-Ap-NF-kB RHD turned out to be 4.7 z-score; in experiment [1] it was 3.88 z-score; in experiment [2], 4.86 z-score; in the experiment with GST-Co-NF-kB, 5.6 z-score; in the experiment with GST-Dm-Relish it was 2.5 z-score; with GST-Aq-NF-kB, 3.85 z-score. Further, the binding signal with GST-Hu-p50 was determined as 3.3 z-score.
“CCGATTAACATCAAAAATACCCCTGATGTTAATCGGGTCTTGATTCGCTTGACGCTGCTG”: the binding signal with GST-Ap-NF-kB RHD was found to be 7.44 z-score; in experiment [1], 8.45 z-score; in experiment [2], 7.96 z-score; in the experiment with GST-Co-NF-kB it was 6.5 z-score; in the experiment with GST-Dm-Relish, 7.71 z-score; with GST-Aq-NF-kB it was 7.5 z-score. In the experiment with GST-Hu-p50, this sequence gave a binding signal of 6.44 z-score.
For “CCGATTAACATCAGGATTGTCCCTGATGTTAATCGGGTCTTGATTCGCTTGACGCTGCTG”, the binding signal in the experiment with GST-Ap-NF-kB RHD is 2.96 z-score; in experiment [1], 3.96 z-score; in experiment [2], 2.92 z-score; in the experiment with GST-Co-NF-kB, 1.06 z-score; with GST-Dm-Relish, 1.57 z-score; in the experiment with GST-Aq-NF-kB it was 5.51 z-score. The sequence also registered a binding signal in the experiment with GST-Hu-p50 of 2.84 z-score.
Turning to “CCGATTAACATCAAGAAAACCCCTGATGTTAATCGGGTCTTGATTCGCTTGACGCTGCTG”, the binding signal in the experiment with GST-Ap-NF-kB RHD came to 6.98 z-score; in experiment [1], 7.2 z-score; in experiment [2], 6.87 z-score; with GST-Co-NF-kB, 2.44 z-score; in the experiment with GST-Dm-Relish, 7.76 z-score; with GST-Aq-NF-kB, 6.52 z-score. In addition, in the experiment with GST-Hu-p50, the binding signal came out at 6.8 z-score.
For the sequence “CCGATTAACATCAAGGGGAAAATTGATGTTAATCGGGTCTTGATTCGCTTGACGCTGCTG”, the binding signal amounted to 7.28 z-score with GST-Ap-NF-kB RHD; 8.8 z-score in experiment [1]; 11.5 z-score in experiment [2]; 8.77 z-score with GST-Co-NF-kB; 4.19 z-score with GST-Dm-Relish; 7.23 z-score with GST-Aq-NF-kB. For the same sequence, in the experiment with GST-Hu-p50, the binding signal amounted to 6.72 z-score.
